The nature of assay [1]: ATG_GRE_CIS: Attagene CIS-FACTORIAL HepG2 Assay for human Glucocorticoid Response Elements (GRE) (AID 2282947; active means hit-call score of the fitted dose curve at least 0.9, where 1 is the maximum; inactive means score below 0.9). The note with it: HepG2 GRE cis-reporter, Attagene multiplex mRNA; actives raise or lower the signal. Put shortly:
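HepG2, transient cis-reporter transfection, 24 h. Reporter mRNA: RT-PCR then CE, fluorescence. Fit both directions vs DMSO.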

Assay [2] deals with Transcription factor Sp1 (Homo sapiens) (UniProt P08047). In words: ATG_Sp1_CIS: Attagene CIS-FACTORIAL HepG2 Assay for human Specificity Protein 1 (Sp1) (AID 2282961; active means hit-call score of the fitted dose curve at least 0.9, where 1 is the maximum; inactive means score below 0.9). The conditions noted are these: HepG2 Sp1 cis-reporter transcription, actives raise or lower the signal. Put shortly: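 Chemicals are dosed onto HepG2 cells transfected with multiple cis-promoter reporter constructs, and after 24 h reporter RNA is reverse-transcribed, PCR-amplified and resolved by capillary electrophoresis for fluorescence quantitation; activity is scored up or down against DMSO.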

Assay [3] concerns the target Signal transducer and activator of transcription 3 (Homo sapiens) (UniProt P40763). The assay is described as follows: ATG_STAT3_CIS: Attagene CIS-FACTORIAL HepG2 Assay for human Signal Transducer and Activator of Transcription 3 (STAT3) (AID 2282963; active means hit-call score of the fitted dose curve at least 0.9, where 1 is the maximum; inactive means score below 0.9). The note with it: HepG2, Attagene cis-factorial STAT3 reporter transcription; actives raise or lower the signal. Put shortly:
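Uses human liver HepG2 transiently carrying cis-regulated reporter transcription units. Following 24 h dosing, reporter mRNA induction was detected by RT-PCR and capillary electrophoresis, analysed bidirectionally versus DMSO.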

A short description of assay [4]: ATG_M_06_TRANS: Attagene TRANS-FACTORIAL HepG2 Assay for M06 Transcription Factor (Internal Marker) (AID 2282983).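 Further: reporter transcript level by RT-PCR then capillary electrophoresis fluorescence.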 The note with it: HepG2 Attagene TRANS M06 internal marker reporter. Put shortly: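 Read-out: fluorescent reporter cDNA fragments resolved by capillary electrophoresis after RT-PCR and HpaI cut. Source cells were HepG2 carrying transfected multi-reporter GAL4 constructs, dosed 24 h. Increase over DMSO control analysed.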

The nature of assay [5]: ATG_NFI_CIS: Attagene CIS-FACTORIAL HepG2 Assay for human Nuclear Factor I (NFI) (AID 2282989; active means hit-call score of the fitted dose curve at least 0.9, where 1 is the maximum; inactive means score below 0.9). The note with it: HepG2 cis-regulatory reporter, NFI response element transcription; actives raise or lower the signal. An outline of the steps: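 HepG2, transient MRTU, 24 h exposure; RNA→cDNA→PCR→FAM label→HpaI→CE fluorescence. Bidirectional fit, DMSO = baseline.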
The target in assay [6] is Peroxisome proliferator-activated receptor gamma (Homo sapiens) (UniProt P37231). In words: ATG_PPARg_TRANS: Attagene TRANS-FACTORIAL HepG2 Assay for human Peroxisome Proliferator-activated Receptor-gamma (PPARg) (AID 2283007). An outline of the steps:
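Chimeric NR-Gal4 transactivation is measured in transiently transfected HepG2 cells by reporter mRNA induction at 24 h. Detection uses RT-PCR with fluorescent labelling and capillary electrophoresis; DMSO defines baseline.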

A short description of assay [7]: TOX21_p53_BLA_p2_viability: Viability Assessment in the Tox21 HCT-116 p53 Agonism Beta-lactamase Assay, Phase 2 (AID 2283591).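 Further: actives lower the ATP signal meaning cytotoxicity.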 An outline of the steps: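 HCT-116 p53-bla cells (4000/well) rested 5 h at 37C, then received compounds in DMSO (217-fold dilution) for 16 h at 37C, 5% CO2. After the CCF4 read, CellTiter-Glo was added; ATP luminescence was read after 30 min at room temperature.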

Assay [8] concerns the target Cellular tumor antigen p53 (Homo sapiens) (UniProt P04637). In words: TOX21_p53_BLA_p2_ratio: Tox21 HCT-116 p53 Agonism Beta-lactamase Assay, Ratio, Phase 2 (AID 2283592). Put shortly: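 Readout: blue/green (460/530 nm) FRET emission ratio after 2 h CCF4-AM loading at room temperature, excitation 405 nm. HCT116 p53 bla cells, 16 h compound exposure at 37C, 5% CO2; agonist direction fitted against DMSO baseline.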

Assay [9] has the same target. In words: TOX21_p53_BLA_p3_ratio: Tox21 HCT-116 p53 Agonism Beta-lactamase Assay, Ratio, Phase 3 (AID 2283596). Put shortly: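 Cells were seeded at 4000/well, rested 5 h at 37C, then dosed with DMSO compound solutions (217-fold dilution) for 16 h. CCF4-AM substrate was loaded for 2 h at room temperature, and the 460/530 nm emission ratio was fitted for gain of signal versus DMSO.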

A short description of assay [10]: TOX21_p53_BLA_p4_viability: Viability Assessment in the Tox21 HCT-116 p53 Agonism Beta-lactamase Assay, Phase 4 (AID 2283597).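 Further: hits lower the luminescence signal meaning cytotoxicity.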 Put shortly: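 ATP content by CellTiter-Glo luminescence, 30 min RT, read after the beta-lactamase ratio step. Cells: HCT116, 4000/well, compound added after 5 h, exposure 16 h at 37C. Signal loss = reduced viability.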
Assay [11] concerns the target Cellular tumor antigen p53 (Homo sapiens) (UniProt P04637). The assay is described as follows: TOX21_p53_BLA_p5_ratio: Tox21 HCT-116 p53 Agonism Beta-lactamase Assay, Ratio, Phase 5 (AID 2283599). Put shortly: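 HCT-116 cells carrying a p53-inducible beta-lactamase reporter were seeded at 4000 cells/well and dosed after 5 h with compound in DMSO (217-fold dilution). After 16 h at 37C, CCF4-AM substrate was added for 2 h, and the 460/530 nm emission ratio was scored as gain-of-signal versus DMSO.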

A short description of assay [12]: TOX21_p53_BLA_p5_viability: Viability Assessment in the Tox21 HCT-116 p53 Agonism Beta-lactamase Assay, Phase 5 (AID 2283600). Put shortly:
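ATP luminescence (CellTiter-Glo, 30 min, RT) served as the viability read-out, with loss of signal indicating cytotoxicity. Compounds in DMSO were pinned at a 217-fold dilution onto 4000 cells/well and incubated 16 h, 37C.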

In assay [13] the target is Cellular tumor antigen p53 (Homo sapiens) (UniProt P04637). In words: TOX21_p53_BLA_p4_ratio: Tox21 HCT-116 p53 Agonism Beta-lactamase Assay, Ratio, Phase 4 (AID 2283601). An outline of the steps: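 HCT116 cells carrying an inducible beta-lactamase reporter were plated at 4000 cells/well, rested 5 h, then exposed to compounds in DMSO (217-fold dilution) for 16 h at 37C. CCF4-AM substrate was loaded 2 h at room temperature; 460/530 nm emission ratio scored gain-of-signal versus DMSO.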

Assay [14] is described as follows: ACEA_ER_AUC_viability: ACEA Biosciences xCELLigence Real-Time Cell Analysis on Estrogen Receptor Agonism for Viability (AID 2283782).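 Further: hit means loss of impedance signal meaning reduced cell growth or viability.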 An outline of the steps:
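Continuous-exposure impedance cell analysis uses T-47D cells in charcoal-stripped serum, eight 1:4 dilutions topping at 100 uM final, biological duplicate. Area under the growth curve at 80 h is fitted against DMSO baseline.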

Assay [15] in a line: ATG_PBREM_CIS: Attagene CIS-FACTORIAL HepG2 Assay for human Phenobarbital-responsive Enhancer Module (PBREM) (AID 2282955; active means hit-call score of the fitted dose curve at least 0.9, where 1 is the maximum; inactive means score below 0.9). The note with it: HepG2 PBREM cis-reporter, Attagene multiplexed transcription; actives raise or lower the signal. An outline of the steps: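 Multiplexed cis-reporter readout in human hepatoma HepG2 cells; PBREM-regulated transcript quantified after 24 h exposure by fluorescent RT-PCR fragment analysis. Signal changes up or down fitted relative to DMSO.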

The nature of assay [16]: ATG_RORE_CIS: Attagene CIS-FACTORIAL HepG2 Assay for human RAR-related Orphan Receptor Element (RORE) (AID 2282959; active means hit-call score of the fitted dose curve at least 0.9, where 1 is the maximum; inactive means score below 0.9). The note with it: HepG2 Attagene cis-factorial RORE reporter, mRNA; actives raise or lower the signal. An outline of the steps:
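Transfect HepG2 with MRTUs; treat 24 h; extract RNA; RT with oligo(dT); PCR with reporter-specific primers; 6-FAM primer extension; HpaI digest 2 h at 37 C; capillary electrophoresis. Fit vs DMSO, bidirectional.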

Assay [17] has as its target human Retinoid X Receptor beta (RXRb), RXRB (gene 6257) (UniProt P28702). The assay is described as follows: ATG_RXRb_TRANS: Attagene TRANS-FACTORIAL HepG2 Assay for human Retinoid X Receptor beta (RXRb) (AID 2283013). Put shortly:
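Read-out: reporter mRNA induction via RT-PCR plus capillary electrophoresis fluorescence, analysed as signal increase relative to DMSO. Cells were human HepG2, transiently transfected with GAL4-UAS reporter constructs and chimeric receptor-Gal4 fusions, dosed for 24 h.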

The target of assay [18] is Transcriptional activator Myb (Homo sapiens) (UniProt P10242). In words: ATG_Myb_CIS: Attagene CIS-FACTORIAL HepG2 Assay for human Myeloblastosis (Myb) Proto-Oncogene Transcription Factor (AID 2282986; active means hit-call score of the fitted dose curve at least 0.9, where 1 is the maximum; inactive means score below 0.9). The conditions noted are these: HepG2 Attagene CIS-FACTORIAL Myb reporter transcription; actives raise or lower the signal. An outline of the steps:
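Using HepG2 liver cells bearing transiently transfected cis-promoter reporter constructs, the assay measures induction or loss of reporter mRNA after 24 hours of dosing. Detection used fluorescently labeled RT-PCR products separated by capillary electrophoresis.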

The target in assay [19] is Hepatocyte nuclear factor 4-alpha (Homo sapiens) (UniProt P41235). The assay is described as follows: ATG_HNF4a_TRANS: Attagene TRANS-FACTORIAL HepG2 Assay for human Hepatocyte Nuclear Factor 4 alpha (HNF4a) (AID 2282982). The conditions noted are these: HepG2 HNF4a transactivation reporter, mRNA readout. An outline of the steps: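 Using HepG2 liver cells transfected with GAL4-UAS reporter units, chemical-induced mRNA increases were assessed after 24 hours. Fluorescent RT-PCR fragments were separated by capillary electrophoresis and compared with DMSO negative controls.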

Assay [20] in a line: ATG_M_32_TRANS: Attagene TRANS-FACTORIAL HepG2 Assay for M32 Transcription Factor (Internal Marker) (AID 2282984).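 Further: transcript level of a background control reporter unit measured by RT-PCR and capillary electrophoresis.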 The conditions noted are these: HepG2 Attagene TRANS M32 internal marker reporter. Put shortly: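 Fluorescence-detected mRNA induction, HepG2 liver cells, 24 h after dosing. Multiple GAL4-UAS reporter units introduced by transient transfection; background-control endpoint analysed for gain of signal against DMSO.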

Results filed as inconclusive are left out. A structure can be active in one record and inactive in another. The source made the active and inactive calls. How the source made its calls, unless noted: active means hit-call score of the fitted dose curve at least 0.9, where 1 is the maximum; inconclusive means response in the unintended direction; inactive means score below 0.9.

Sequence of Cellular tumor antigen p53 (Homo sapiens) (P04637 whole entry, looked up): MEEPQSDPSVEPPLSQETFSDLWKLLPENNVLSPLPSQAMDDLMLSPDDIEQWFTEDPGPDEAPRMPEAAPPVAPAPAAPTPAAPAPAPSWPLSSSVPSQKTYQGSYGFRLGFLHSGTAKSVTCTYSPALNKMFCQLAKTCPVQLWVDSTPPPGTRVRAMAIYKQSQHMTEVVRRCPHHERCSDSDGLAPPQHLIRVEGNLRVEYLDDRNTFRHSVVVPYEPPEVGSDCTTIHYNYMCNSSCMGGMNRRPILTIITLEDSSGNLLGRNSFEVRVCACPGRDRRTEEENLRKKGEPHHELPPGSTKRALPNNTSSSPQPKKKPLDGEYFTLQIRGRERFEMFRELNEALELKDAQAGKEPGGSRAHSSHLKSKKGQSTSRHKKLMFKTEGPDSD
Sequence of Peroxisome proliferator-activated receptor gamma (Homo sapiens) (P37231 whole entry, looked up, the tested form may be a part): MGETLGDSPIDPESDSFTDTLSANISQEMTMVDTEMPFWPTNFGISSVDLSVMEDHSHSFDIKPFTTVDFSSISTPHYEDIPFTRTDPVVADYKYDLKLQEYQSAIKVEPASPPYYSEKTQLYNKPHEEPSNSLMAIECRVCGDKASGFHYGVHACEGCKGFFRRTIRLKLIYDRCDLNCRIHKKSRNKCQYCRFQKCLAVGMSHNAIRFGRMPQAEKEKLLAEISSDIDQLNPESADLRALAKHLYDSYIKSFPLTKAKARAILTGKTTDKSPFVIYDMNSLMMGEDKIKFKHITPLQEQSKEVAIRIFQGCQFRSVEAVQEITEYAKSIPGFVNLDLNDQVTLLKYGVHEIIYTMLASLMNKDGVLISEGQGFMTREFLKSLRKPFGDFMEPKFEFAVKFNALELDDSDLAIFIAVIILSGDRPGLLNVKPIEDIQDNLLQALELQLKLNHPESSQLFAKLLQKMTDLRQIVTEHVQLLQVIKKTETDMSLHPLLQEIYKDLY
Sequence of Transcription factor Sp1 (Homo sapiens) (P08047 whole entry, looked up): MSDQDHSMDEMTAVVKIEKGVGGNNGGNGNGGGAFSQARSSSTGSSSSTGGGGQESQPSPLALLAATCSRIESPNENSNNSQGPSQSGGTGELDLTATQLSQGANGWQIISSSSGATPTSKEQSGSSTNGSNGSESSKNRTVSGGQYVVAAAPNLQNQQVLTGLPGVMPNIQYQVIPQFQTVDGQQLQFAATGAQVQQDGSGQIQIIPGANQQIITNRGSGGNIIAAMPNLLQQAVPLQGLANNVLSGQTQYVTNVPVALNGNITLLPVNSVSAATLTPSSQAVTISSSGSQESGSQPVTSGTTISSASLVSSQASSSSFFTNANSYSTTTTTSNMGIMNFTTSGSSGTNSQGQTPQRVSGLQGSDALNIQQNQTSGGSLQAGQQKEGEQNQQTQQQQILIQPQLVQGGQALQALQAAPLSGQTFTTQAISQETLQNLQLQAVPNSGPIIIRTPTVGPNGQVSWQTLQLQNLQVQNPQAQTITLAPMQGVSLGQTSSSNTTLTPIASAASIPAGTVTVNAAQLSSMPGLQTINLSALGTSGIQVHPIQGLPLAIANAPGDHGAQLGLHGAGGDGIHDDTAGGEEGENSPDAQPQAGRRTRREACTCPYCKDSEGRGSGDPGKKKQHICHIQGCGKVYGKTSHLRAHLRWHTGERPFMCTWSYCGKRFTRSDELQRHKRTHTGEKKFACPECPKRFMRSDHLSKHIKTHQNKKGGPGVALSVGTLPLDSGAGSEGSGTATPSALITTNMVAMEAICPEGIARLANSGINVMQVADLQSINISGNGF
Sequence of human Retinoid X Receptor beta (RXRb), RXRB (gene 6257) (P28702 whole entry, looked up, the tested form may be a part): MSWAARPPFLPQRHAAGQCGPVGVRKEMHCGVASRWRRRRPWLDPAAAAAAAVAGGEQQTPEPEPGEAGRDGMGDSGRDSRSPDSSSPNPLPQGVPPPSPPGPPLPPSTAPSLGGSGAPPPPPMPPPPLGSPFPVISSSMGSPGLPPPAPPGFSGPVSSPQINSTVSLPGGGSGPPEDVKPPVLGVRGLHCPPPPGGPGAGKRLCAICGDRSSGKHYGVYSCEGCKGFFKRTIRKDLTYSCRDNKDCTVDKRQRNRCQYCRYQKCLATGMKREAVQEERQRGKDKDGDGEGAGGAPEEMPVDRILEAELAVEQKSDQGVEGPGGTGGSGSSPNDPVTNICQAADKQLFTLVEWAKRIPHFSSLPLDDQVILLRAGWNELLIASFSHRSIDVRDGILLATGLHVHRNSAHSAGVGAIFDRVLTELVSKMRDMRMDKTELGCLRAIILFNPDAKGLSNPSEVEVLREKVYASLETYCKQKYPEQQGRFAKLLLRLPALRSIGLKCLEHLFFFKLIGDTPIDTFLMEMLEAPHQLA
Sequence of Signal transducer and activator of transcription 3 (Homo sapiens) (P40763 whole entry, looked up): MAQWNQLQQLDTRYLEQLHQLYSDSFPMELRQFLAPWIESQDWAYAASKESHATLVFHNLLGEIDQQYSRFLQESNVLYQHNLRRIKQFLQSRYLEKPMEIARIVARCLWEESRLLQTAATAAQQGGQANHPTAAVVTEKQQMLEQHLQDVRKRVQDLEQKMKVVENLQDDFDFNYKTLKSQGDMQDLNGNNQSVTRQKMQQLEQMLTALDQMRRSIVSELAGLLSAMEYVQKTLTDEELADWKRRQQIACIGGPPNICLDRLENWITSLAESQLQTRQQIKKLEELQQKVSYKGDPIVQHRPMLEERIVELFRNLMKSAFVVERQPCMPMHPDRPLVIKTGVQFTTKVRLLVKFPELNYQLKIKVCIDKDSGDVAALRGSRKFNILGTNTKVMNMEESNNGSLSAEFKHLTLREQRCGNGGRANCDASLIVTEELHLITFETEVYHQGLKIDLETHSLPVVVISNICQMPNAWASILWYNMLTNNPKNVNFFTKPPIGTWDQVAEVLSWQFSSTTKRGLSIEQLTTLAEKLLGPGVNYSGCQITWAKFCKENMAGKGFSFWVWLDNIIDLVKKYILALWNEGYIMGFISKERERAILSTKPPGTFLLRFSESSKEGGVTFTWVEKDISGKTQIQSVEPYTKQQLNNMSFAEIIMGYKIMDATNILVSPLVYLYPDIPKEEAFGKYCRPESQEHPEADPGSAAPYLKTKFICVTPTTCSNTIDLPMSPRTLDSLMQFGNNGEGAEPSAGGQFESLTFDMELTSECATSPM
Sequence of Transcriptional activator Myb (Homo sapiens) (P10242 whole entry, looked up): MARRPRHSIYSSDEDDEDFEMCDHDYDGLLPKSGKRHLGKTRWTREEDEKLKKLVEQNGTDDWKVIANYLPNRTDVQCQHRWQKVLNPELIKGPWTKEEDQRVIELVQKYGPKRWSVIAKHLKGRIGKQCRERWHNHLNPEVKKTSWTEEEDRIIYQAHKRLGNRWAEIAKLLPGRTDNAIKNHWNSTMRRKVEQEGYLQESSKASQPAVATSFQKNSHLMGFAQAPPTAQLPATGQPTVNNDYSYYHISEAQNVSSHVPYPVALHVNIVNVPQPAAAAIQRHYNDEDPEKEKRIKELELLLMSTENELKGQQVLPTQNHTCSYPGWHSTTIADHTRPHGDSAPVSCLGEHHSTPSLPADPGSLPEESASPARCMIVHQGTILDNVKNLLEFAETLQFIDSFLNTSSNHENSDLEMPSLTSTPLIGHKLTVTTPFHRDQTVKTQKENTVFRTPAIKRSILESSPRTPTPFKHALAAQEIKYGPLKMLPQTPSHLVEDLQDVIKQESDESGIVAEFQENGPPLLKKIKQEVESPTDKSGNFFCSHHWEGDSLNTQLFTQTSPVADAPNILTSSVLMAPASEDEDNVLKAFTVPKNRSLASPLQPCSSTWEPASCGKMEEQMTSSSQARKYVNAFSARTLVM
Sequence of Hepatocyte nuclear factor 4-alpha (Homo sapiens) (P41235 whole entry, looked up, the tested form may be a part): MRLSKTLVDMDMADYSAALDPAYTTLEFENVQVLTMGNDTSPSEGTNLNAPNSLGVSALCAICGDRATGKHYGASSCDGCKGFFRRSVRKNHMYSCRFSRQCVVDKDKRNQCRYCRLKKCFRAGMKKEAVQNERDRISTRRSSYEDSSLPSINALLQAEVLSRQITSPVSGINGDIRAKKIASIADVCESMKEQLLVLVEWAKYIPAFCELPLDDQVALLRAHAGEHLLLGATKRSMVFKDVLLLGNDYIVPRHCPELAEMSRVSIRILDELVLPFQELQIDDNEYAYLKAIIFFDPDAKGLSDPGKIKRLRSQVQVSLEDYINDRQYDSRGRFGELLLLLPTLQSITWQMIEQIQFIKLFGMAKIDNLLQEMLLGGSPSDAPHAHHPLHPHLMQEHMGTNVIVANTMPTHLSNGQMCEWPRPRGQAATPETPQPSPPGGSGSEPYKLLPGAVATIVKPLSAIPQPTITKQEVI

Usually AC50 stands for the midpoint of the concentration-response curve, whichever way the signal moves. `Cc1ccc(OP(=O)(Oc2ccc(C)cc2)Oc2ccc(C)cc2)cc1` (tested in a mixture with another compound): the molecule was classed as inactive in [1], in assay [2], in assay [3], in assay [4], in assay [5] and in [7]. Also, the outcome in assay [8], in assay [9], in assay [10], in assay [11], in assay [12] and in assay [13] was inactive. Moreover, in assay [14], the outcome was inactive. Also, in [6], the AC50 was 1.85 µM (active).
Take `O=C1Nc2ccc(Cl)cc2C(c2ccccc2)=NC1O` (centres undefined): the result in [15], in assay [16], in assay [2], in assay [3], in assay [4] and in assay [6] was inactive. Further, the call in assay [17], in [7], in [8], in assay [9], in assay [10] and in [11] was inactive. Besides, the result in assay [12] and in assay [13] was inactive. Besides, the AC50 in [11] is 77.3 µM (active); in assay [13], 86.7 µM (active).
With `CC1(C)[C@H](C(=O)O[C@H](C#N)c2cccc(Oc3ccccc3)c2)[C@@H]1C=C(Br)Br`, the call in assay [1], in [16], in assay [2], in assay [3], in [18] and in assay [17] was inactive. Moreover, the outcome in [7], in assay [8], in [9], in assay [10], in assay [11] and in assay [12] was inactive. Besides, in [13], the outcome was inactive. In addition, the AC50 in assay [6] is 2.94 µM (active); in assay [11], 82.2 µM (active); in assay [14], 72.7 µM (active).
For the molecule `CCC(C)c1cc([N+](=O)[O-])cc([N+](=O)[O-])c1OC(=O)C=C(C)C` (centres undefined), the molecule was called inactive in assay [1], in [15], in [16], in assay [19], in assay [4] and in assay [20]. The outcome in assay [18], in assay [17], in assay [7] and in [12] was inactive. The AC50 is 80.1 µM (active) in [3]; 25.5 µM (active) in assay [5]; 1.05 µM (active) in assay [6]; 13.8 µM (active) in [8]; 13.9 µM (active) in assay [9]; 13.2 µM (active) in [10]. For the same molecule, the AC50 in [11] is 10.3 µM (active); in assay [13], 14.3 µM (active).
